Assay results from PubChem BioAssay AID1159580 (chemical genetic matrix, 2015).
The campaign covered roughly 5,500 compounds. About 2,000 (36%) were called active. Not shown: some 18% with an inconclusive outcome. Rule as the data show it: active = normalized growth mostly below about 0.91 (no sharp cut-off); inconclusive = no clear call, values can overlap the other calls; inactive = mostly above about 0.92. Some of the results follow.

Assay: chemical genetic growth profiling, strain panel (AID 1159580);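 also: tested at 20 µM; growth read once vehicle control cultures reached saturation at 30 °C; 1 = growth at the plate median or of vehicle wells; lower values mean less growth of the strain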
Settings: growth OD

Measured: normalized growth

Cc1nnc(NS(=O)(=O)c2ccc(N)cc2)s1
inactive: S. cerevisiae deletion strains, locus YKL009W, strain mrt4, hits give low values 1.05 | S. cerevisiae deletion strains, locus YKL068W, hits give low values 0.996 | S. cerevisiae deletion strains, locus YKL085W, strain MDH1 (second series), hits give low values 0.998 | S. cerevisiae deletion strains, locus YKL085W, strain MDH1, hits give low values 0.998 | S. cerevisiae deletion strains, locus YKL160W, strain elf1, hits give low values 1.01 | S. cerevisiae deletion strains, locus YKL190W, strain CNB1, hits give low values 1.02 | S. cerevisiae deletion strains, locus YKR001C, strain vps1, hits give low values 1.02 | S. cerevisiae deletion strains, locus YKR026C, strain gcn3, hits give low values 1.01 | S. cerevisiae deletion strains, locus YKR091W, strain srl3, hits give low values 0.99 | S. cerevisiae deletion strains, locus YLL001W, strain dnm1, hits give low values 0.995 | S. cerevisiae deletion strains, locus YLL026W, hits give low values 0.998 | S. cerevisiae deletion strains, locus YLL041C, strain sdh2, hits give low values 1 | S. cerevisiae deletion strains, locus YLR027C, strain aat2, hits give low values 1.01 | S. cerevisiae deletion strains, locus YLR039C, strain RIC1, hits give low values 1.09 | S. cerevisiae deletion strains, locus YLR058C, strain SHM2, hits give low values 1.01 | S. cerevisiae deletion strains, locus YLR102C, strain apc9, hits give low values 0.985 | S. cerevisiae deletion strains, locus YLR113W, strain HOG1, hits give low values 0.966 | S. cerevisiae deletion strains, locus YLR221C, strain rsa3, hits give low values 1.01 | S. cerevisiae deletion strains, locus YLR258W, strain gsy2, hits give low values 0.997 | S. cerevisiae deletion strains, locus YLR262C, strain YPT6 (second series), hits give low values 0.99 | S. cerevisiae deletion strains, locus YLR262C, strain YPT6, hits give low values 1.07 | S. cerevisiae deletion strains, locus YLR268W, strain sec22, hits give low values 1.04 | S. cerevisiae deletion strains, locus YLR320W, strain mms22, hits give low values 0.99 | S. cerevisiae deletion strains, locus YLR330W, strain CHS5, hits give low values 1.01 | S. cerevisiae deletion strains, locus YLR342W, strain FKS1 (second series), hits give low values 1.04 | S. cerevisiae deletion strains, locus YLR342W, strain FKS1, hits give low values 0.996 | S. cerevisiae deletion strains, locus YLR357W, strain rsc2, hits give low values 1.03 | S. cerevisiae deletion strains, locus YLR370C, strain arc18, hits give low values 1.01 | S. cerevisiae deletion strains, locus YLR371W, strain rom2, hits give low values 0.984 | S. cerevisiae deletion strains, locus YLR384C, strain iki3, hits give low values 1 | S. cerevisiae deletion strains, locus YLR418C, strain cdc73, hits give low values 1.04 | S. cerevisiae deletion strains, locus YML016C, strain PPZ1, hits give low values 1.01 | S. cerevisiae deletion strains, locus YML032C, strain rad52, hits give low values 1.01 | S. cerevisiae deletion strains, locus YML120C, strain ndi1, hits give low values 0.987 | S. cerevisiae deletion strains, locus YML124C, strain tub3, hits give low values 1 | S. cerevisiae deletion strains, locus YMR058W, strain fet3, hits give low values 0.998 | S. cerevisiae deletion strains, locus YMR078C, strain ctf18, hits give low values 0.991 | S. cerevisiae deletion strains, locus YMR125W, strain sto1, hits give low values 0.998 | S. cerevisiae deletion strains, locus YMR129W, hits give low values 1.01 | S. cerevisiae deletion strains, locus YMR205C, strain PFK2, hits give low values 1 | S. cerevisiae deletion strains, locus YMR223W, strain ubp8, hits give low values 0.997 | S. cerevisiae deletion strains, locus YMR231W, strain pep5, hits give low values 1 | S. cerevisiae deletion strains, locus YMR263W, strain SAP30, hits give low values 1.01 | S. cerevisiae deletion strains, locus YMR307W, strain GAS1, hits give low values 0.987 | S. cerevisiae deletion strains, locus YNL067W, strain RPL9B, hits give low values 1.02 | S. cerevisiae deletion strains, locus YNL071W, strain lat1, hits give low values 0.993 | S. cerevisiae deletion strains, locus YNL128W, strain TEP1, hits give low values 1.03 | S. cerevisiae deletion strains, locus YNL153C, strain GIM3, hits give low values 1.01 | S. cerevisiae deletion strains, locus YNL183C, strain NPR1, hits give low values 0.953 | S. cerevisiae deletion strains, locus YNL209W, strain ssb2, hits give low values 1.01 | S. cerevisiae deletion strains, locus YNL233W, strain BNI4, hits give low values 1.01 | S. cerevisiae deletion strains, locus YNL248C, strain rpa49, hits give low values 1.01 | S. cerevisiae deletion strains, locus YNL250W, strain rad50, hits give low values 1.01 | S. cerevisiae deletion strains, locus YNL271C, strain bni1, hits give low values 1 | S. cerevisiae deletion strains, locus YNL298W, strain CLA4, hits give low values 1.03 | S. cerevisiae deletion strains, locus YNL307C, strain MCK1, hits give low values 1 | S. cerevisiae deletion strains, locus YNL322C, strain KRE1 (second series), hits give low values 0.999 | S. cerevisiae deletion strains, locus YNR049C, strain mso1, hits give low values 1 | S. cerevisiae deletion strains, locus YNR052C, strain pop2, hits give low values 0.989 | S. cerevisiae deletion strains, locus YOL006C, strain TOP1, hits give low values 1.04 | S. cerevisiae deletion strains, locus YOL012C, strain htz1 0.962 | S. cerevisiae deletion strains, locus YOL147C, strain pex11, hits give low values 0.986 | S. cerevisiae deletion strains, locus YOR001W, strain rrp6, hits give low values 1 | S. cerevisiae deletion strains, locus YOR061W, strain CKA2, hits give low values 1.01 | S. cerevisiae deletion strains, locus YOR069W, strain VPS5, hits give low values 1.01 | S. cerevisiae deletion strains, locus YOR070C, strain gyp1, hits give low values 1.01 | S. cerevisiae deletion strains, locus YOR080W, strain dia2, hits give low values 1 | S. cerevisiae deletion strains, locus YOR083W, strain WHI5, hits give low values 0.978 | S. cerevisiae deletion strains, locus YOR106W, strain vam3, hits give low values 1.02 | S. cerevisiae deletion strains, locus YOR136W, strain idh2, hits give low values 0.992 | S. cerevisiae deletion strains, locus YOR144C, strain elg1, hits give low values 0.992 | S. cerevisiae deletion strains, locus YOR184W, strain ser1, hits give low values 1.01 | S. cerevisiae deletion strains, locus YOR231W, strain MKK1, hits give low values 1.01 | S. cerevisiae deletion strains, locus YOR265W, strain rbl2, hits give low values 1 | S. cerevisiae deletion strains, locus YOR270C, strain vph1, hits give low values 1.02 | S. cerevisiae deletion strains, locus YOR290C, strain snf2, hits give low values 1 | S. cerevisiae deletion strains, locus YOR316C, strain cot1, hits give low values 0.99 | S. cerevisiae deletion strains, locus YPL051W, strain arl3, hits give low values 1 | S. cerevisiae deletion strains, locus YPL078C, strain atp4, hits give low values 0.999 | S. cerevisiae deletion strains, locus YPL106C, strain sse1, hits give low values 1.02 | S. cerevisiae deletion strains, locus YPL240C, strain hsp82, hits give low values 1.02 | S. cerevisiae deletion strains, locus YPL241C, strain CIN2, hits give low values 1.01 | S. cerevisiae deletion strains, locus YPL256C, strain CLN2, hits give low values 0.979 | S. cerevisiae deletion strains, locus YPR119W, strain clb2, hits give low values 0.989 | S. cerevisiae deletion strains, locus YPR141C, strain kar3, hits give low values 1.01 | S. cerevisiae deletion strains, locus YPR163C, strain tif3, hits give low values 0.992 | S. cerevisiae deletion strains, locus YPR167C, strain met16, hits give low values 0.997 | S. cerevisiae deletion strains, strain wtn01, hits give low values 1.02 | S. cerevisiae strains, strain wild type, hits give low values 1.01
